Shown are actives, neighbours in structure and some others; about 2.9% of the full set was active somewhere.
Mtb hypoxia inh: reduces hypoxia-regulated biosensor signal in M. tuberculosis; fluorescence inhibition, % (test concentration not listed); M. tuberculosis hypoxia-regulated fluorescent reporter, fluorescence; AID 1159583; 300,000 tested, 0.1% active; in the data active = fluorescence inhibition mostly above about 23%, no sharp cut-off; inactive = mostly below about 17%
GDH-TPI inh: counter-screen for M. tuberculosis FBA inhibitors: GDH-TPI coupled enzymes. GDH-TPI coupled enzyme counterscreen, NADH absorbance. inhibition, % at 4.8 µM. 360,000 tested, 1.2% active. AID 588335; in the data active = inhibition above about 30%;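 also: 0% = DMSO wells and 100% = wells lacking the enzyme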
Mtb BioA inh: BioA (M. tuberculosis) enzyme inhibition. 360,000 tested, 0.096% active. purified M. tuberculosis BioA enzyme, plate reader. inhibition, % at 9.99 µM; in the data active = inhibition above about 40%
FadD28 binding: blocks FadD28 binding to the bisubstrate probe | fluorescence polarization | inhibition, % at 12.5 µM | 360,000 tested, 0.22% active | AID 588549; in the data active = inhibition above about 8.5%, passing the limit was not always enough
FBA Mtb inh: Mtb fructose-bisphosphate aldolase inhibition | purified M. tuberculosis FBA, fluorescence read-out | P9WQA3 | AID 588726 | inhibition, % at 1 µM | 360,000 tested, 2.3% active; in the data active = inhibition above about 27%;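 also: 0% = vehicle and 100% = reference inhibitor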
Target sequence (P9WQA3 whole entry, looked up): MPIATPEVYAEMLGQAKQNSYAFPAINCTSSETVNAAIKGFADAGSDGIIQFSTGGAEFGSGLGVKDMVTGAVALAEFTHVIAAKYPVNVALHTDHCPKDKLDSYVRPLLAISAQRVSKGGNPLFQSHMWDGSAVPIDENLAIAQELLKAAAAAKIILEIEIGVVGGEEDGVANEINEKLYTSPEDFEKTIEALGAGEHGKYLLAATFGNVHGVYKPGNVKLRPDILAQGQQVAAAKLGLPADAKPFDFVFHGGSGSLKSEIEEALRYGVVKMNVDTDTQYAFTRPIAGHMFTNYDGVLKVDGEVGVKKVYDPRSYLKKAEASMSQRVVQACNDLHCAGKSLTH
An asterisk follows results filed as active; / = not tested or not shown; + = active, no number.

SMILES | Mtb hypoxia inh | GDH-TPI inh | Mtb BioA inh | FadD28 binding | FBA Mtb inh
COCCn1c(=NC(=O)CSCC(=O)NC2CCCCC2)sc2cc(OC)ccc21 | / | 42* | -2 | -1 | -2
COc1ccc(C2CC(c3ccccc3)=NN2c2ccccc2)c(C(=O)O)c1OC (stereo not drawn) | 4 | 5 | 2 | -1 | 197*
Cc1ccccc1-n1nc2c(c1NC(=O)/C=C\c1ccc3c(c1)OCO3)CSC2 | 4 | 32* | 0 | -3 | 2
COc1ccc2c(c1)C(c1ccc([N+](=O)[O-])cc1)=NNC(c1ccco1)=N2 | 6 | 33* | 1 | 1 | -1
CCC(=O)N1C[C@@H](C)[C@@H](OC)CN(C)C(=O)c2cc(NC(=O)NC(C)C)ccc2OC[C@@H]1C | / | / | -1 | / | /
COc1ccc(N2C(=O)NC(=O)/C(=C\c3ccc([N+](=O)[O-])s3)C2=O)cc1 | 4 | 4 | / | 36* | 4
COc1cccc(N2C(=O)NC(=O)/C(=C/c3ccc([N+](=O)[O-])s3)C2=O)c1 | / | 7 | 2 | 18* | -2
COc1ccc(C(=O)/C=C/N(C)C)cc1 | 7 | 45* | -2 | -6 | -1
O=C(Nc1cc(F)ccc1F)N[C@@H]1CC[C@@H](CCn2cc(C3CCCCC3)nn2)O[C@@H]1CO | / | / | -2 | / | /
CN(C)N=Nc1nc2c(c(=O)n(C)c(=O)n2C)n1CC1CO1 (stereo not drawn) | -3 | 35* | -1 | 1 | -2
COc1cccc(C(=O)COc2ccc3c(C)c(Cc4ccccc4)c(=O)oc3c2)c1 | -1 | 6 | / | -1 | 7
COc1cc(/C=C(\C#N)c2nc3ccccc3[nH]2)ccc1Oc1ccc([N+](=O)[O-])cn1 | -3 | 32* | -3 | -2 | 3
Cc1[nH]c2ccccc2c1/C=N/NC(=O)CNC(=O)c1ccco1 | / | 16 | 1 | -1 | 0
CCCCc1cc(=O)oc2c(CN(C)C)c(O)c(Cl)cc12 | 7 | 12 | -2 | 1 | /
Cc1cccc(NC(=O)Cn2c(=O)oc3cc(S(=O)(=O)N4CCCC4)ccc32)n1 | 8 | 15 | 3 | 14* | 0
CCCCN(CCCNC(=O)c1c(C)cc(=O)oc1C)c1ccccc1 | 4 | 5 | / | 1 | -1
CCCCC(C)Sc1nc2c([nH]1)c(=S)n(C)c(=O)n2C (stereo not drawn) | / | 31* | 0 | -1 | -3
CC(=O)NNC(=O)c1sc(=S)n(C)c1C | -9 | 33* | / | -4 | -4
O=C(O)c1cc(-c2ccccc2)nc2nc(N3CCCCC3)sc12 | 17 | / | / | / | /
O=C1N=C(N2CCOCC2)S/C1=C\c1cccs1 | / | 19 | 0 | -1 | -2
C[C@@H]1CN([C@H](C)CO)C(=O)Cc2cc(NC(=O)CCN3CCOCC3)ccc2O[C@H]1CN(C)C(=O)Nc1cccc2ccccc12 | / | / | -2 | / | /
CCS(=O)(=O)Nc1cccc(C2=NN(S(=O)(=O)CC)C(c3cccs3)C2)c1 (stereo not drawn) | -16 | 2 | 5 | -4 | 0
C[n+]1ccc(-c2ccccc2)c2ccccc21 | 7 | 15 | 1 | -2 | 143*
C[C@@H]1CN([C@@H](C)CO)C(=O)c2cccc(NS(=O)(=O)c3cccs3)c2O[C@@H]1CN(C)C(=O)Nc1ccc2c(c1)OCO2 | / | / | 0 | / | /
Cc1ccc2nc3c(cc(C(=O)NCC4CCCO4)c(=N)n3CC3CCCO3)c(=O)n2c1 (stereo not drawn) | 0 | 2 | / | 1 | +
SMILES | Mtb hypoxia inh | GDH-TPI inh | Mtb BioA inh | FadD28 binding | FBA Mtb inh
CSCC[C@H](NC(=O)COc1cc2c(c3oc(=O)c(C)c(C)c13)CCC(C)(C)O2)C(=O)O | 0 | 9 | -1 | -4 | +
O=[N+]([O-])c1cccc(/C=N/Nc2nccnc2Cl)c1 | / | 37* | / | 0 | 1
CCN(CC)S(=O)(=O)c1ccc(Cl)nc1 | -1 | 8 | / | -1 | 63*
CCCC(=O)Nc1ccc2c(c1)OC[C@H](C)N(CC1CCOCC1)C[C@H](C)[C@H](OC)CN(C)C2=O | / | / | -2 | / | /
COc1cc(CC(C)C(C)Cc2ccc(O)c(OC)c2)ccc1O (stereo not drawn) | 24 | / | / | / | /
Cc1ccc(NC(=O)Nc2nnc(CSCCOc3ccc(Cl)cc3)s2)cc1 | 0 | 0 | / | -2 | 3
COc1ccc(OC)c(C=CC(=O)OCC(=O)Nc2ccc3c(c2)OCCO3)c1 | 3 | / | / | / | /
COCCCNC(=S)N/N=C/c1ccc(O)cc1O | / | 33* | 0 | 0 | 2
N#Cc1c(SCC(=O)Nc2ccc(Cl)cc2Cl)sc2c(O)cc(=O)[nH]c12 | -9 | 33* | -1 | 0 | 1
COCC#Cc1cnc2c(c1)C(=O)N([C@@H](C)CO)C[C@@H](C)[C@@H](CN(C)C(=O)c1ccc3c(c1)OCO3)O2 | / | / | -2 | / | /
CCCN(CCC)CCNC(=O)CCC(=O)Nc1ccc2nc(N3CCN(C)CC3)cc(C)c2c1 | -4 | 16 | / | -2 | +
O=S(=O)(NN=Cc1cccnc1)c1ccc(Cl)c(Cl)c1 | 14 | / | / | / | /
CC(=O)N1[C@@H]2Cn3c(ccc(-c4ccncc4)c3=O)[C@H]1[C@@H](C(=O)NC1Cc3ccccc3C1)[C@@H]2CO | / | / | 0 | / | /
C/C(=N\Nc1nc(-c2cc(C)ccc2C)cs1)c1cc2ccccc2oc1=O | / | 7 | 0 | -2 | 1
N#Cc1c(SCC(=O)Nc2nc3ccccc3s2)sc2c(O)cc(=O)[nH]c12 | -1 | 23 | 0 | 12* | 0
COc1ccc(-n2c(=S)[nH]c3cc(C(=O)NCc4ccco4)ccc3c2=O)c(OC)c1 | 4 | 19 | 0 | -3 | 2
O=C(NN1C(=O)c2ccccc2NC1c1ccccn1)c1ccc(Br)cc1 (stereo not drawn) | -5 | 2 | 0 | -2 | -2
C[C@H](CO)N1C[C@H](C)[C@H](CN(C)Cc2ccc(C(=O)O)cc2)Oc2c(NC(=O)C3CC3)cccc2C1=O | / | / | -2 | / | /
CC(=NOc1nc(C)cc(C)n1)c1ccc(Cl)cc1Cl | 7 | / | / | / | /
O=C(N/N=C/c1c(O)n(-c2cccc3ccccc23)c(=O)[nH]c1=O)c1ccncc1 | / | 43* | -1 | -2 | 2
C[C@@H]1CN([C@@H](C)CO)C(=O)c2cc(NC(=O)NC3CCCCC3)ccc2O[C@@H]1CN(C)Cc1ccccc1 | / | / | 1 | / | /
Nc1cc(=O)[nH]c(SCC(=O)c2ccc(O)cc2O)n1 | -2 | 34* | -2 | -2 | -2
COc1ccc(C=NN(Cc2ccccc2)c2ccccc2)cc1O | 10 | / | / | / | /
CO[C@@H]1CC[C@@H]2CCN(C)C(=O)[C@H](C)N(C)C(=O)c3cccc(C#N)c3OC[C@H]1O2 | / | / | -1 | / | /
CNC[C@H]1Oc2ccc(NS(=O)(=O)c3cccs3)cc2CC(=O)N([C@@H](C)CO)C[C@H]1C | / | / | -2 | / | /
Cc1c(-c2cccc(NC(=O)c3cccs3)c2)nc2ncccn12 | 3 | 11 | / | -7 | +
COc1ccc(C=NNc2cc(N3CCCC3)nc(N3CCCC3)n2)cc1 | -25 | / | / | / | /
CCOc1cc(/C=C/C(=O)c2ccc(O)cc2)ccc1OCC(=O)N(C)C | 3 | 47* | 1 | -4 | -3

Compound activity (PubChem)
